Test results published in PubChem BioAssay (Tox21).
Inconclusive results are not listed. Calls of active or inactive are those of the source. Unless noted, calls follow the shape of the full dose curve.

Legend:
[1] = Nuclear factor erythroid 2-related factor 2/antioxidant responsive element (Nrf2/ARE) small molecule agonists: qHTS cell viability counter screen in human keratinocytes (AID 1919968; active = well fitted curve in the direction sought with a large enough effect in the repeat runs; an effect the other way counts as inactive or inconclusive; also: nearly all actives have a fitted effect of over 55% in size)
Procedure, shortened: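 HaCaT ARE reporter line, 1,500 cells/well; 5 h settle, 37 C/5% CO2; cpd in DMSO pinned; 23 h exposure; CellTiter-Fluor, 1 h; fluorescence.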

[2] = molecular target: Gonadotropin-releasing hormone receptor (Homo sapiens) (UniProt P30968); assay: Human gonadotropin-releasing hormone receptor (GnRHR) small molecule agonists, calcium flux assay in GnRHR-HEK293 cells (AID 1920063); also: nearly all actives have a fitted effect of over 35% in size
Sequence of Gonadotropin-releasing hormone receptor (Homo sapiens) (P30968 whole entry, looked up): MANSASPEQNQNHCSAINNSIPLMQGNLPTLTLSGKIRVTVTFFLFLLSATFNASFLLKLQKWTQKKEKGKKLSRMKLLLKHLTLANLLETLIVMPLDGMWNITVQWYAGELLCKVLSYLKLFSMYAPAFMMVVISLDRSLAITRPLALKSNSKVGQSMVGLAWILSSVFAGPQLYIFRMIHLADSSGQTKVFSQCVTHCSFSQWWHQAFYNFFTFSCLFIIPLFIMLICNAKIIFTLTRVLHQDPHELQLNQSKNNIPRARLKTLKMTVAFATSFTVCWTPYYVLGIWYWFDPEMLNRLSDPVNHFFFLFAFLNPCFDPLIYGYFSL
Procedure, shortened: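 GnRHR-HEK293, 1500 cells/well, 18 h 37 C/5% CO2; Ca dye 1 h 37 C; cpd pinned (DMSO), agonist mode; kinetic FL 480/540, 3 min, 1 s reads; 15 conc, n=3.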

[3] = molecular target: KiSS-1 receptor (Homo sapiens) (UniProt Q969F8); assay: Human kisspeptin (KISS1R) small molecule agonists, calcium flux assay in KISS1R-HEK293 cells (AID 1920064; active = well fitted curve in the direction sought with a large enough effect in the repeat runs; an effect the other way counts as inactive or inconclusive)
Sequence of KiSS-1 receptor (Homo sapiens) (Q969F8 whole entry, looked up): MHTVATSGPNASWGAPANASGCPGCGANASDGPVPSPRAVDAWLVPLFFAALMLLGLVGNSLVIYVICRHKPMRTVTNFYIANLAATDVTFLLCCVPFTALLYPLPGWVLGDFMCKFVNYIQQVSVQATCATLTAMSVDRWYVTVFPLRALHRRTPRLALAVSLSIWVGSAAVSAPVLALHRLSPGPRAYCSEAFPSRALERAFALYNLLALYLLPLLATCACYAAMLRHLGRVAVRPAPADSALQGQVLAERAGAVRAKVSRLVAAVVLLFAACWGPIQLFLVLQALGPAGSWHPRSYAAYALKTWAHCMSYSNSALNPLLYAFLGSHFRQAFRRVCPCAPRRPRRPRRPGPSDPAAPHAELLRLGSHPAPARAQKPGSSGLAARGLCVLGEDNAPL
Procedure, shortened: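 Stable human KISS1R HEK293 line; 18 h plating, 37 C/5% CO2; calcium dye 1 h 37 C; compound pin transfer; kinetic fluorescence Ex/Em 480/540, 3 min.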

[4] = G protein-coupled receptor (GPCR) small molecule agonists, calcium flux assay: HEK293 wild type cell line counter screen (AID 1920065)
Procedure, shortened: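 Kinetic fluorescence at Ex/Em 480/540, recorded every second over 3 min, served as the read-out after compound addition. Each compound was tested at 15 concentrations in triplicate on cells pre-loaded with calcium dye for 1 h.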

[5] = p53 small molecule agonists, cell-based qHTS assay with human liver microsomes (AID 1963577);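 also: p53 response element beta-lactamase reporter cells with liver microsomes plus NADPH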
Procedure, shortened: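 Metabolically competent format: test substances, human liver microsomes and NADPH (both 0.5 mg/mL final) incubated with p53RE-bla cells 16 h at 37 C. Beta-lactamase reporter signal then quantified by fluorescence.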

[6] = p53 small molecule agonists, cell-based qHTS assay with rat liver microsomes (AID 1963578)
Procedure, shortened: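 Each plate received p53RE-bla cells, then compound, then rat liver microsomes and NADPH (both 0.5 mg/mL final). Plates were held 16 h at 37 C, and beta-lactamase activity was detected with LiveBLAzer over 2 h.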

[7] = p53 small molecule agonists, cell-based qHTS assay with human liver microsomes: qHTS cell viability counter screen (AID 1963579); also: nearly all actives have a fitted effect of over 45% in size
Procedure, shortened: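 Tox21 library compounds, delivered from DMSO stocks, were tested on p53RE-bla cells together with 0.5 mg/mL human liver microsomes and 0.5 mg/mL NADPH (final) over 16 h at 37 C; CellTiter-Glo luminescence served as the cytotoxicity measure.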

[8] = p53 small molecule agonists, cell-based qHTS assay with rat liver microsomes: qHTS cell viability counter screen (AID 1963580); also: nearly all actives have a fitted effect of over 45% in size
Procedure, shortened: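 Viability is assessed in parallel with the p53 reporter read: HCT-116 p53RE-bla cells receive compounds plus rat microsomes and NADPH (0.5 mg/mL final apiece), incubate 16 h at 37 C, and then CellTiter-Glo luminescence is recorded.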

[9] = p53 small molecule agonists, cell-based qHTS assay: qHTS cell viability counter screen (AID 1963581); also: nearly all actives have a fitted effect of over 45% in size
Procedure, shortened: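 HCT-116 p53RE-bla cells, 4,000/well, plated 5 h before compound pin transfer; 16 h at 37 C; bla substrate 2 h RT; then CellTiter-Glo, 30 min RT, luminescence.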

[10] = p53 small molecule agonists, cell-based qHTS assay (AID 1963582; active = well fitted activation curve with a large enough effect in the signal ratio in the repeat runs, not every such curve was filed as active; the % refers to the signal ratio)
Procedure, shortened: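 Reporter line: p53RE-bla. Pre-incubation 5 h, 37 C, 5% CO2; compound (DMSO, pin tool) 16 h, 37 C; B/G FRET substrate 2 h RT; fluorescence intensity read.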

[11] = molecular target: 5-hydroxytryptamine receptor 2A (Homo sapiens) (UniProt P28223); assay: 5-hydroxytryptamine receptor 2A (HTR2A) small molecule agonists, cell-based qHTS assay (AID 1963587); also: nearly all actives have a fitted effect of over 30% in size
Sequence of 5-hydroxytryptamine receptor 2A (Homo sapiens) (P28223 whole entry, looked up): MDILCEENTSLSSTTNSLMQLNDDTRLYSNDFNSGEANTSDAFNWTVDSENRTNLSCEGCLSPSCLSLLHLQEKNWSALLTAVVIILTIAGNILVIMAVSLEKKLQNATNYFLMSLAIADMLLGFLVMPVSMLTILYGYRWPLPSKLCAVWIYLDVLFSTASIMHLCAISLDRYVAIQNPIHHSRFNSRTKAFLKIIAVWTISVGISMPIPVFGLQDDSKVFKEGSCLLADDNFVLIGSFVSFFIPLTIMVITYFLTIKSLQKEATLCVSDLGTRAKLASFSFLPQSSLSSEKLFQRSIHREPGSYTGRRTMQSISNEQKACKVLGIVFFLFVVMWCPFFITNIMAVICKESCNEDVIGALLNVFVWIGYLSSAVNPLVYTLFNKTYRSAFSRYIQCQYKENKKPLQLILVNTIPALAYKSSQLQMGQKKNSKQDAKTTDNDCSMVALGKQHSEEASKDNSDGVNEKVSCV
Procedure, shortened: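 CHO cells stably expressing human HTR2A, plated 18 h, loaded with calcium dye 1 h at 37 C. Agonist mode: compounds added and intracellular calcium fluorescence recorded kinetically for 2 min at 1 sec intervals.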

[12] = molecular target: Muscarinic acetylcholine receptor M1 (Homo sapiens) (UniProt P11229); assay: Cholinergic receptor muscarinic 1 (CHRM1) small molecule antagonists, cell-based qHTS assay (AID 1963588); also: nearly all actives have a fitted effect of over 40% in size
Sequence of Muscarinic acetylcholine receptor M1 (Homo sapiens) (P11229 whole entry, looked up): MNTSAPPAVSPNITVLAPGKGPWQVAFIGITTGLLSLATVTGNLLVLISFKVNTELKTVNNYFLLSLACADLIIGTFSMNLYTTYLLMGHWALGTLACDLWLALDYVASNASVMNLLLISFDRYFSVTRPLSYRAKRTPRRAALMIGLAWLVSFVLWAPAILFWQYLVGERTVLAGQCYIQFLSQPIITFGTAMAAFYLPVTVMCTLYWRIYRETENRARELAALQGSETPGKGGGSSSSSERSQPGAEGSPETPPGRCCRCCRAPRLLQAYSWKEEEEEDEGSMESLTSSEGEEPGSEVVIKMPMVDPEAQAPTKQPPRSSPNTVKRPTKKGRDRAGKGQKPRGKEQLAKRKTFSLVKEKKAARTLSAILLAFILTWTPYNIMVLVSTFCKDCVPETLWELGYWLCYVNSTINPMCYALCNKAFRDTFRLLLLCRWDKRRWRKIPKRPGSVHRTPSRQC
Procedure, shortened: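 CHRM1-CHO calcium-flux assay, antagonist mode. Cells were seeded 18 h, dye-loaded 1 h at 37 C and given compound for 5 min at RT, then acetylcholine was added at 50nM. FDSS fluorescence was read 3 min; 15 concentrations, three runs.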

[13] = molecular target: Muscarinic acetylcholine receptor M1 (Homo sapiens) (UniProt P11229); assay: Cholinergic receptor muscarinic 1 (CHRM1) small molecule agonists, cell-based qHTS assay (AID 1963589); also: nearly all actives have a fitted effect of over 35% in size
Procedure, shortened: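 Human M1 in stable CHO line; 18 h plating, 1 h dye load 37 C; cpd added (agonist mode); Ca2+ fluorescence kinetic read, 1 s intervals; 15 conc, 3 runs.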

[14] = cAMP Responsive Elements (CRE) small molecule agonists, cell-based qHTS assay (AID 1963590)
Procedure, shortened: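 HEK 293T CRE-bla, 2,000 cells/well, 18 h preincubation 37 C/5% CO2; cpds (DMSO) pinned, 3 h; LiveBLAzer B/G FRET substrate, 2 h RT.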

[15] = cAMP Responsive Elements (CRE) small molecule antagonists, cell-based qHTS assay (AID 1963591; active = well fitted inhibition curve with a large enough effect in the signal ratio in the repeat runs, not every such curve was filed as active; the % refers to the signal ratio)
Procedure, shortened: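 Beta-lactamase reporter read by FRET substrate (LiveBLAzer B/G) after 2 h at room temperature. CRE-bla HEK293T cells had received compound plus 0.25 uM (final) NKH477 for 3 h at 37 °C.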

[16] = molecular target: Beta-2 adrenergic receptor (Homo sapiens) (UniProt P07550); assay: Adrenergic beta2 receptor (ADRB2) small molecule antagonists, cell-based qHTS assay (AID 1963592); also: series mostly up to about 92 µM; nearly all actives have a fitted effect of over 50% in size
Sequence of Beta-2 adrenergic receptor (Homo sapiens) (P07550 whole entry, looked up): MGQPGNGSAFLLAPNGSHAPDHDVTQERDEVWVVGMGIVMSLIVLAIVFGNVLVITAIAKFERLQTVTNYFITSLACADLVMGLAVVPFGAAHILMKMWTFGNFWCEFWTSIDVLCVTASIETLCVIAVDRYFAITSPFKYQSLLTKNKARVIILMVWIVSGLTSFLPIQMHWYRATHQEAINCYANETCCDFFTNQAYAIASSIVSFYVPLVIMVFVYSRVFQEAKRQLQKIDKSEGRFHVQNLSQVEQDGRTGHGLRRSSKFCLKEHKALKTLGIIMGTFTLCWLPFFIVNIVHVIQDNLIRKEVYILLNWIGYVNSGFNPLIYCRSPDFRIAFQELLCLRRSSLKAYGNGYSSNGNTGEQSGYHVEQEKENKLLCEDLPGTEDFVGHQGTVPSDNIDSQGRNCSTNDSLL
Procedure, shortened: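 Cells (CHO, stable ADRB2 overexpression) incubated 18-20hr at 37C; compounds added from DMSO; agonist mix (1nM isoproterenol, 100uM IBMX, 25uM Ro-20-1724) added; 0.5hr RT; d2-cAMP and anti-cAMP-cryptate added; 1hr RT; 665/615 nm read.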

[17] = molecular target: Beta-2 adrenergic receptor (Homo sapiens) (UniProt P07550); assay: Adrenergic beta2 receptor (ADRB2) small molecule agonists, cell-based qHTS assay (AID 1963593);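 also: CHO cells stably overexpressing human ADRB2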
Procedure, shortened: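 CHO cells stably over-expressing ADRB2 were plated overnight at 37C, then dosed with compounds plus a stimulation mix containing 100uM IBMX and 25uM Ro-20-1724 for 0.5hr at room temperature. cAMP was measured by HTRF competition, 1hr.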

[18] = molecular target: D(2) dopamine receptor (Homo sapiens) (UniProt P14416); assay: Dopamine D2 receptor (DRD2) small molecule agonists, cell-based qHTS assay (AID 1963594); also: nearly all actives have a fitted effect of over 35% in size
Sequence of D(2) dopamine receptor (Homo sapiens) (P14416 whole entry, looked up): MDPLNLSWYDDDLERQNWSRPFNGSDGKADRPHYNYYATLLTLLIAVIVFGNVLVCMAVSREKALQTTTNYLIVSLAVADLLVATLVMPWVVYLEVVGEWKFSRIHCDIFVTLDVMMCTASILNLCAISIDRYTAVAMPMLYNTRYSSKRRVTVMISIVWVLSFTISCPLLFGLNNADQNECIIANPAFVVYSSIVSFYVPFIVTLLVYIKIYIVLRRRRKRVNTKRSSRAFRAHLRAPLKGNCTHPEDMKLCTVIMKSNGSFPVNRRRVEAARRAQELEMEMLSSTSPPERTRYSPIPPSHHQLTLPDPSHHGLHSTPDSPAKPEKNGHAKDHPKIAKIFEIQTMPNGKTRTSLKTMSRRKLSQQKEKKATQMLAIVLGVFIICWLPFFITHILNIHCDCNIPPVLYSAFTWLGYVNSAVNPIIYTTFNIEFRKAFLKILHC
Procedure, shortened: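 HEK293 cells stably expressing human DRD2, pre-treated with PDE inhibitor Ro20-1724 (0.1 mM final) and compound 10 min at room temperature, then stimulated with NKH477 (200nM […]) for 30 min. cAMP read by HTRF (665/620 nm).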

[19] = molecular target: D(2) dopamine receptor (Homo sapiens) (UniProt P14416); assay: Dopamine D2 receptor (DRD2) small molecule antagonists, cell-based qHTS assay (AID 1963595; active = well fitted inhibition curve with a large enough effect in the signal ratio in the repeat runs, with a control signal flat; the % refers to the signal ratio)
Procedure, shortened: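 In this cell-based antagonist screen, compounds act for 10 min at room temperature before a 30 min challenge with 12 nM quinpirole and 200 nM NKH477. cAMP is quantified by HTRF competition in DRD2-HEK293 cells containing 0.1 mM Ro20-1724.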

[20] = molecular target: 5-hydroxytryptamine receptor 2A (Homo sapiens) (UniProt P28223); assay: 5-hydroxytryptamine receptor 2A (HTR2A) small molecule antagonists, cell-based qHTS assay (AID 1963586); also: nearly all actives have a fitted effect of over 45% in size
Procedure, shortened: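 Antagonist-mode intracellular calcium assay: DOI (4 nM) added after 5 min compound pre-incubation at room temperature to dye-loaded HTR2A-CHO cells. Fluorescence followed for 3 min, sampled every second.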
% is scaled to controls: 0 for no effect and ±100 for the full control effect.

CN(C)c1ccc(C=O)cc1
inactive: Potency [1] | Potency [2] | Potency [3] | Potency [4] | Potency [5] | Potency [6] | Potency [7] | Potency [8] | Potency [9] | Potency [10] | Potency [11] | Potency [12] | Potency [13] | Potency [14] | Potency [15] | Potency [16] | Potency [17] | Potency [18] | Potency [19]

C=C/C=C/C=C/CCCCC
inactive: activity change, negative = cytotoxicity [1] 4.28% [at 19 µM] | activity change [2] 0.656% [at 11.8 µM, hits give high values] | activation [3] 1.28% [at 15.8 µM] | activation [4] 0.367% [at 11.8 µM] | activation [5] -4.49% [at 13.5 µM] | activation [6] 0.431% [at 13.6 µM] | activity change, negative = cytotoxicity [7] 1.88% [at 13.5 µM] | activity change, negative = cytotoxicity [8] -6.94% [at 13.5 µM] | activity change, negative = cytotoxicity [9] -4.28% [at 13.5 µM] | activation [10] -3.72% [at 13.5 µM] | activity, negative = inhibition [20] -10.4% [at 12.7 µM] | activation [11] -2.6% [at 15.9 µM] | activity, negative = inhibition [12] 25.8% [at 12.6 µM] | activation [14] 0.016% [at 19 µM] | activity change, negative = inhibition [15] 0.0574% [at 18.9 µM] | activity change, negative = inhibition [16] 4.38% [at 19 µM] | activity change, negative = inhibition [19] -7.54% [at 18.9 µM]

CC(Oc1c(Cl)cccc1Cl)C1=NCCN1 (centres undefined)
inactive: Potency [1] | Potency [2] | Potency [3] | Potency [4] | Potency [5] | Potency [6] | Potency [7] | Potency [8] | Potency [9] | Potency [10] | Potency [20] | Potency [12] | Potency [13] | Potency [14] | Potency [15] | Potency [16] | Potency [18] | Potency [19]
